50 molecules from ChEMBL document CHEMBL3988442, “University of Dundee, Small-Polar-MMV Screening Library” (2021) can be followed below.

The target in assay [1] is T1, Aspartate--tRNA(Asp/Asn) ligase (Mycobacterium tuberculosis (strain ATCC 25618 / H37Rv)) (UniProt P9WFW3). Further: in the data most compounds retested in dose-response had high values.
T1 sequence (whole entry): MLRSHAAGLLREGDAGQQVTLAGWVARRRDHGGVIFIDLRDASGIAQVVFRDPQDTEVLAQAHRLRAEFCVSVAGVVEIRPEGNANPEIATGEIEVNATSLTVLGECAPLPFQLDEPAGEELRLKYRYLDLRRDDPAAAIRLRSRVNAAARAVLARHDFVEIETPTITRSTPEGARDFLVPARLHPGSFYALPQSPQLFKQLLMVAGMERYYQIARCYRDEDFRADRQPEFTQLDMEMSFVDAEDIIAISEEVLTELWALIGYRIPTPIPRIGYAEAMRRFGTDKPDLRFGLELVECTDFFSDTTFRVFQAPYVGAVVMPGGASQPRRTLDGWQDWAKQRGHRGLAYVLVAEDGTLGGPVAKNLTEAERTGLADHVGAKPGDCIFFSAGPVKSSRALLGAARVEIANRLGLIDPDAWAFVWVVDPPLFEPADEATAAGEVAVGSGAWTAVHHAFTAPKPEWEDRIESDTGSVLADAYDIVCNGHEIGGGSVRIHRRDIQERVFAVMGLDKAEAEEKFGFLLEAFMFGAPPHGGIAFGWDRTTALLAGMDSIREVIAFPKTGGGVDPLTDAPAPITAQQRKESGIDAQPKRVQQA
Description: Assay for Asp RNA synthetase-1 from Mycobacterium tuberculosis. It counts as functional. On the set-up: scale not given: direction of the effect not stated beside the values. As to conditions: 30 µM.

Assay [2] deals with Shiga toxin 2 (Escherichia coli O157:H7) (UniProt P09385+P09386). Description: E. coli 0.157:H7 Shiga Toxin SOP - stx2 screening assay. The note with it: 30 µM. On the set-up: scale not given: direction of the effect not stated beside the values. In kind it is functional.

Molecules are shown by their SMILES.

On to `O=C(NCCCN1CCOCC1)c1cc(-c2ccco2)[nH]n1`, for which the values for the Percent Effect in assay [1] and in assay [2] were -0.98% and -21.1%, respectively.

On to `CC(C)(C)CC(=O)N1CC[C@@H]2[C@H](CC1)N(S(C)(=O)=O)CCS2(=O)=O`, for which the values for the Percent Effect in assay [1] and in assay [2] were -2.83% and -21.6%, respectively.

For the molecule `CN(C)CCCNC(=O)CNC(=O)N1CCc2c([nH]c3ccccc23)C1`, the Percent Effect is 4.82% in assay [1] and -42.4% in assay [2].

As for `Cc1nc(O)cc(C2CCN(Cc3cccc(F)c3F)C2)n1` (stereo not given), the figures for the Percent Effect in assay [1] and in assay [2] were -1.21% and -17.9%, respectively.

Turning to `O=C(c1ccncc1)N1CCC(O)(Cn2ccc3ccncc32)CC1`, the results for the Percent Effect in assay [1] and in assay [2] were -0.194% and -14.9%, respectively.

Take `FC(F)(F)Cn1ccnc1CN1CCOC(Cn2cccn2)C1` (stereo not given): the Percent Effect in assay [1] was 1.38%; in assay [2] it was 8.38%.

In the case of `O=C(CCc1ccc(=O)[nH]n1)N1CCCC(COc2ccc(F)cc2)C1` (stereo not given), the Percent Effect in assay [1] turned out to be 3.84%; in assay [2], 6.15%.

`Cc1cc(C(=O)N2CCCCC2C)ccc1NCC(=O)N1CCOCC1` (stereo not given): the Percent Effect in assay [1] was -12.3%; in assay [2], -49.1%.

For `C1CCCN(c2nc(C3CC3)ns2)CC1`, the Percent Effect was -2.7% in assay [1] and -28.7% in assay [2].

In the case of `Cc1cccc(CN2C(=O)CC[C@@H]3[C@H]2CCN3Cc2ccc(C)s2)n1`, the Percent Effect is 7.52% in assay [1] and -11.3% in assay [2].

With `CC(CNC(=O)N1CCSCC1)Cc1cccs1` (stereo not given), the Percent Effect in assay [1] is 1.56%; in assay [2], 6.01%.

For `CCc1nc2n(n1)CC(NCc1ncc(-c3ccccc3)o1)CC2` (stereo not given), the values for the Percent Effect in assay [1] and in assay [2] were 0.562% and 9.14%, respectively.

Take `CCCN1CCC(N(Cc2ncc(C)o2)C(C)=O)C1` (stereo not given): the Percent Effect in assay [1] came to 2.38%; in assay [2] it was 2.8%.

Take `CCc1nccc(CN2CCCC(c3nn(C)c(=O)n3CC)C2)n1` (stereo not given): the results for the Percent Effect in assay [1] and in assay [2] were 1.68% and 10.8%, respectively.

As to `O=C(c1ccncn1)N1CCO[C@H]2[C@@H](OCc3cccnc3)CC[C@@H]21`, the Percent Effect in assay [1] is 5.42%; in assay [2], -37.5%.

In the case of `Cc1ccc(-c2nc(CN3CCc4nn(C)c(=O)cc4C3)no2)cc1`, the Percent Effect in assay [1] is 5.81%; in assay [2] it was -0.113%.

`COc1ccc(CN2CC[C@@H](O)[C@@H]2Cc2ccccc2)cc1`: the Percent Effect in assay [1] was -0.406%; in assay [2], -47%.

On to `Cc1cc(OCC(=O)NS(=O)(=O)c2c(C)noc2C)ccc1Cl`, for which the results for the Percent Effect in assay [1] and in assay [2] were -2.01% and 13.3%, respectively.

Consider `COCCN1C[C@@H]2CCCO[C@@H]2[C@H](NC(=O)c2cnccn2)C1`, for which the Percent Effect in assay [1] is 3.03%; in assay [2], -9.33%.

In the case of `Cc1cc(NC(=O)NCc2ccccc2OC(F)F)n(C)n1`, the figures for the Percent Effect in assay [1] and in assay [2] were -5.2% and -10.5%, respectively.

As for `COCCNC(=O)c1cc(S(=O)(=O)N2CCCCC2)cs1`, the Percent Effect was 0.21% in assay [1] and -0.342% in assay [2].

Take `COC(=O)C1CCN(c2cncc(-n3nc(C)cc3C)n2)CC1`: the Percent Effect was 8.26% in assay [1] and -51.5% in assay [2].

As to `CN(C)c1ccc(C(=O)N2CCN(C(=O)N3CCCCC3)CC2)nn1`, the Percent Effect in assay [1] was -3.34%; in assay [2] it was -35%.

In the case of `CCCNCc1cc2c(C)cc(C)cc2n2c(=O)n(C)nc12`, the results for the Percent Effect in assay [1] and in assay [2] were -5.73% and -11.4%, respectively.

For `O=C(c1ncccn1)N1C[C@H]2CCC[C@@]2(COCc2ccncc2)C1`, the Percent Effect in assay [1] is -2.08%; in assay [2] it was -24.5%.

As for `Cn1cnc2c1CCN(Cc1csc(-c3ccsc3)n1)C2`, the Percent Effect in assay [1] is 3.77%; in assay [2], -95.3%.

For `CC(C)N(CC(N)=O)Cc1csc(COc2ccc(F)cc2)n1`, the Percent Effect was -2.28% in assay [1] and 1.96% in assay [2].

For the molecule `Cc1ccc(C(=O)N2CCCC3(CCCC(=O)N3C)C2)cc1F` (stereo not given), the values for the Percent Effect in assay [1] and in assay [2] were 3.71% and -5.85%, respectively.

As for `CC(C)COCC(NC(=O)c1cccnc1)c1ccco1` (stereo not given), the Percent Effect in assay [1] is 2.37%; in assay [2], 21%.

With `CCS(=O)(=O)CCN1CCC(N(C)Cc2noc(C(C)C)n2)C1` (stereo not given), the figures for the Percent Effect in assay [1] and in assay [2] were 0% and -10.7%, respectively.

For the molecule `Cn1ccnc1CNC(=O)N(CCCO)C1CCCc2ccccc21` (stereo not given), the results for the Percent Effect in assay [1] and in assay [2] were 0.809% and 1.57%, respectively.

`CNC(=O)CS(=O)(=O)Cc1coc(-c2ccc(F)cc2)n1`: the Percent Effect in assay [1] is -1.26%; in assay [2], -3.77%.

Regarding `Cc1occc1C(=O)N1CCO[C@H]2[C@@H](Oc3ccccn3)CC[C@@H]21`, the values for the Percent Effect in assay [1] and in assay [2] were -0.28% and -16.2%, respectively.

On to `Cc1ccc(NC(=O)N2C[C@H]3CC[C@@H]2CN(Cc2cscn2)C3)cc1`, for which the Percent Effect in assay [1] was -2.57%; in assay [2] it was 8.71%.

Take `COCCN1CCN(CCCS(=O)(=O)c2ccccc2)CC1C` (stereo not given): the Percent Effect in assay [1] was -4.25%; in assay [2], -5.54%.

Take `Cc1[nH]ccc1C(=O)Nc1cccc(CN2CCC(CO)CC2)c1`: the values for the Percent Effect in assay [1] and in assay [2] were -1.71% and -43.9%, respectively.

Take `O=C([C@H]1C[C@H]2OCC[C@H]2N(C(=O)c2ccncc2)C1)N1CCCCO1`: the Percent Effect in assay [1] was -3.79%; in assay [2] it was -6.05%.

`CCOCCCNC(=O)c1cc(C)nc(N2CCCC2)n1`: the Percent Effect in assay [1] was -5.84%; in assay [2], -10.3%.

Take `CSCCCN1CCn2nc(CNC(C)=O)cc2C1`: the Percent Effect was 3.05% in assay [1] and -62.7% in assay [2].

For the molecule `Cc1noc(C2CCCN(C(=O)c3ccc(Br)o3)C2)n1` (stereo not given), the values for the Percent Effect in assay [1] and in assay [2] were -2.54% and -8.47%, respectively.

As for `CCCn1nc(C2CCNCC2)n(Cc2ccccc2)c1=O`, the Percent Effect is -5.32% in assay [1] and -6.93% in assay [2].

For `CCN(CC)Cc1cn2c(n1)CN(C(=O)c1cnccn1)CC2`, the Percent Effect in assay [1] turned out to be 0.29%; in assay [2], 5.28%.

For `CNC(=O)[C@@H]1C[C@H]2CN(Cc3ccco3)C[C@H]2N1C`, the Percent Effect is 1.3% in assay [1] and -1.93% in assay [2].

In the case of `CCCc1nc(CN2CCN(CC(O)c3ccccc3)CC2)no1` (stereo not given), the Percent Effect in assay [1] was -4%; in assay [2] it was -3.05%.

As to `CCn1c(CN2CCCC2)nnc1C1CCN(Cc2ccc(C)o2)CC1`, the results for the Percent Effect in assay [1] and in assay [2] were -0.695% and 1.78%, respectively.

For the molecule `Cc1cc(CN2CCN(c3ccc4nncn4n3)C(C)C2)no1` (stereo not given), the Percent Effect is -3.98% in assay [1] and -29.9% in assay [2].

For the molecule `CN(CCCNC(=O)N1CCCC1c1ccsc1)c1ccccn1` (stereo not given), the figures for the Percent Effect in assay [1] and in assay [2] were -3.28% and -79.8%, respectively.

For the molecule `CN1CCN(C(=O)c2cnc3c(cnn3C3CCCC3)c2)CC1`, the Percent Effect in assay [1] was -4%; in assay [2], -2.45%.

Consider `Cc1cnn(CC2CCCN2CCCc2nc3ccccc3o2)c1` (stereo not given), for which the Percent Effect in assay [1] is 1.34%; in assay [2], -14.6%.

`CS(=O)(=O)NC[C@H]1OC[C@@H]2CCN(Cc3ccc(F)cc3)C[C@@H]21`: the values for the Percent Effect in assay [1] and in assay [2] were 0.903% and -21.2%, respectively.
